Shown are actives, neighbours in structure and some others; about 21% of the full set was active somewhere.
Pf growth 48h: Primary qHTS for delayed death inhibitors of the malarial parasite plastid, 48 hour incubation. P. falciparum luciferase growth in erythrocytes, 48 h. Potency, µM (highest dose often 28.7 µM), inactives show at the top dose activity change, negative = inhibition, most hits filed as inhibitors. 310,000 compounds, 5.9% hits; note: potency is the fitted concentration of half-maximal effect; % is set by controls: 0 for no effect and ±100 for the full control effect
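Cell-based growth assay: transgenic P. falciparum expressing firefly luciferase, cultured in red cells within RPMI 1640 containing 0.5% w/v Albumax, 24 mM bicarbonate and gentamycin. A drop in luciferase activity indicates inhibition.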
Pf growth 96h: Primary qHTS for delayed death inhibitors of the malarial parasite plastid, 96 hour incubation; P. falciparum luciferase reporter growth, 96 h; Potency, µM (series often up to 28.7 µM), for inactives: top-dose activity change, negative = inhibition, actives largely listed as inhibitors; 320,000 compounds, 6.9% hits; AID 504834, 2011; note: potency is the fitted concentration of half-maximal effect; % is set by controls: 0 for no effect and ±100 for the full control effect
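Compounds incubated with erythrocytes infected by luciferase-expressing P. falciparum (2% hematocrit, 0.05% parasitemia final) for 96 hours, 37 C in 5% CO2. Growth inhibition scored as decreased luciferase luminescence.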
FBPA Giardia inh: qHTS Assay for Inhibitors of Fructose-1,6-bisphosphate Aldolase from Giardia Lamblia; A8B2U2; purified Giardia FBPA; Potency, µM (series often up to 59.6 µM), without a hit: at the highest dose activity, negative = inhibition, actives largely listed as inhibitors; 290,000 compounds, 0.71% hits; AID 2451, 2010; note: potency is the fitted concentration of half-maximal effect; % is set by controls: 0 for no effect and ±100 for the full control effect; nearly all actives have a fitted effect of over 55% in size
Target sequence (A8B2U2 whole entry, looked up): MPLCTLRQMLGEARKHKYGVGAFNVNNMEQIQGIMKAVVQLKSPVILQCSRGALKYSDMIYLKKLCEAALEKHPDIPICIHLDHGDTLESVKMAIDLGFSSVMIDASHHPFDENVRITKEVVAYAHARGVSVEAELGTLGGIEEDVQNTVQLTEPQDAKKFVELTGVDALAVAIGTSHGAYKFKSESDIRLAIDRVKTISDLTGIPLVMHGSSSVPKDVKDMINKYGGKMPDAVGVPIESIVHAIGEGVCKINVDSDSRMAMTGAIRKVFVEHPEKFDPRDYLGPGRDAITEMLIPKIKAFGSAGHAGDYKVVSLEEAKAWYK
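Giardia FBPA (40 nM reagent) was preincubated 10 min at RT with compound (up to 57.5 uM final), then substrate plus GAPDH/TPI/NAD/arsenate coupling system with diaphorase/resazurin was added; resorufin fluorescence (525/598 nm) was read after 20 min.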
Shiga inhibitor: A qHTS for Small Molecule Inhibitors of Shiga Toxin; Vero cells, Shiga toxin protein synthesis inhibition reporter; inhibition, % at 38.7 µM; 290,000 compounds, 9.2% hits; in the data active = inhibition mostly above about 28%, no sharp cut-off; inactive = mostly below about 43%; note: 0% is about no effect
CHX counter: Cycloheximide Counterscreen for Small Molecule Inhibitors of Shiga Toxin; cell reporter, cycloheximide protein synthesis inhibition counterscreen; 300,000 compounds, 12% hits; max response, %; AID 2314, 2010; in the data active = max response mostly above about 13%, no sharp cut-off; inactive = mostly below about 14%; note: read at 38.3 µM for the half of the compounds with a filed dose; 0% is about no effect
NS1 inh: qHTS Assay for Inhibitors of Influenza NS1 Protein Function; Potency, µM (doses to about 46.1 µM), for inactives: top-dose activity, positive = more growth; 270,000 compounds, 0.4% hits; AID 2326, 2010; calls by dose curve; note: potency is the fitted concentration of half-maximal effect; actives are rising curves; nearly all actives have a fitted effect of over 50% in size
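In this qHTS, NS1 from influenza A is expressed in budding yeast, where it slows growth. Cells are switched from glucose to 2% galactose medium (pH 6.0, -URA), treated with compound, and growth recovery is read at OD600.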
The depositor's hits bear a star. Unless noted, calls come from the whole dose curve; as a rule, active = well fitted curve in the direction sought with a large enough effect; inconclusive = small, poorly fitted or top-dose-only effect, or another doubt; inactive = no such curve, though single readings can be large; an effect the other way counts as inactive or inconclusive.

What do the screens show for `O=C(NCc1ccc2c(c1)OCO2)c1ccco1`?
Pf growth 48h: 21%; Pf growth 96h: -14%; FBPA Giardia inh: 0%; Shiga inhibitor: 13; CHX counter: 10

How did C/C(=N\NS(=O)(=O)c1ccc([N+](=O)[O-])cc1)c1ccc(NC(=O)c2ccco2)cc1 do in these assays?
Pf growth 48h: 224%; Pf growth 96h: 17%; FBPA Giardia inh: -4%; Shiga inhibitor: 78; CHX counter: 25*

How did COC(=O)c1cc(OC)c(OC)cc1NC(=O)Nc1ccc(OC)cc1 do in these assays?
Pf growth 96h: -1%; FBPA Giardia inh: 0%; Shiga inhibitor: -8; CHX counter: -4; NS1 inh: 3%

How did COc1ccc(S(=O)(=O)N2N=C(c3cccc(NS(C)(=O)=O)c3)CC2c2ccco2)cc1 (stereo not given) do in these assays?
Pf growth 48h: -11%; Pf growth 96h: 13µM*; Shiga inhibitor: -5; CHX counter: 1; NS1 inh: 11%

What do the screens show for `C(=Nc1ccc(Nc2ccccc2)cc1)c1ccc2ccccc2c1`?
Pf growth 48h: inconclusive; Pf growth 96h: 14%; FBPA Giardia inh: -19%; Shiga inhibitor: 10; CHX counter: 11; NS1 inh: 5%

Results for COc1cc(C2C(C(=O)Nc3ccccc3C)=C(C)Nc3nc(SCc4cc(C)ccc4C)nn32)ccc1O (stereo not given) ?
Shiga inhibitor: -8; CHX counter: -7

How did COc1cccc(OCCCn2ccnc2)c1 do in these assays?
Pf growth 48h: 43%; Pf growth 96h: 10%; FBPA Giardia inh: inconclusive; Shiga inhibitor: -6; CHX counter: -2; NS1 inh: -9%

What do the screens show for `CC(=O)COc1ccc2c3c(c(=O)oc2c1)CCCC3`?
Pf growth 48h: 45%; FBPA Giardia inh: -5%; Shiga inhibitor: 50; CHX counter: 17*; NS1 inh: -64%

How did O=C(NCCCCc1ccccc1)C1CCCC1 do in these assays?
Pf growth 48h: 5%; Pf growth 96h: inconclusive; FBPA Giardia inh: 7%; CHX counter: 16; NS1 inh: -11%

How did Cc1c(-c2ccccc2)n[nH]c1C(=O)NN do in these assays?
Pf growth 48h: 15%; Pf growth 96h: 79%; FBPA Giardia inh: 1%; Shiga inhibitor: 97*; CHX counter: 43*

Results for CC(=O)c1ccc(N2CCN(CC(O)COC(c3ccccc3)c3ccccc3)CC2)cc1 (stereo not given) ?
Pf growth 48h: inconclusive; Pf growth 96h: -7%; FBPA Giardia inh: inconclusive; Shiga inhibitor: -4; CHX counter: -6; NS1 inh: 3%

What do the screens show for `CC(C)Cc1ccc(CN2CCCC(NC(=O)c3cccc(-n4cnnc4)c3)C2)cc1` (stereo not given)?
Pf growth 48h: 13µM*; Pf growth 96h: -22%; FBPA Giardia inh: 0%; Shiga inhibitor: 11; CHX counter: 13; NS1 inh: 30%

Results for CCCC1(C(=O)O)NC(c2ccc(OC)cc2O)C2C(=O)N(c3ccc(OC)cc3)C(=O)C21 (stereo not given) ?
Pf growth 96h: 15µM*; FBPA Giardia inh: -13%; Shiga inhibitor: 11; CHX counter: -6; NS1 inh: 5%

How did CSCCC(NS(=O)(=O)c1ccc(C)cc1)C(=O)N1CCN(C(c2ccccc2)c2ccccc2)CC1 (stereo not given) do in these assays?
Pf growth 48h: 3.7µM*; Pf growth 96h: 6.6µM*

How did CC(C)(C)NCCOCCOc1ccccc1-c1ccccc1 do in these assays?
Pf growth 48h: inconclusive; Pf growth 96h: 3.7µM*; FBPA Giardia inh: inconclusive; Shiga inhibitor: 1; CHX counter: -5; NS1 inh: 5%

Results for COc1ccccc1N(C(=O)c1csnn1)C(C(=O)NC1CCCC1)c1ccccc1 (stereo not given) ?
Pf growth 48h: 7%; Pf growth 96h: 6%; FBPA Giardia inh: 8%; Shiga inhibitor: -5; CHX counter: -4; NS1 inh: 1%

What do the screens show for `CN1CCN(C(=S)Nc2ccc(Cl)cc2)CC1`?
Pf growth 48h: 6%; Pf growth 96h: 16%; FBPA Giardia inh: 1%; Shiga inhibitor: 3; CHX counter: -3; NS1 inh: 4%

How did CCC(=O)N1CCN(c2nc3ccc(Br)cc3s2)CC1 do in these assays?
Pf growth 48h: 79%; Pf growth 96h: 43%; FBPA Giardia inh: 12%; Shiga inhibitor: 59*; CHX counter: 36*; NS1 inh: -10%

How did N=c1c2c(-c3ccccc3)c(-c3ccccc3)n(Cc3ccccc3)c2ncn1CCO do in these assays?
Pf growth 48h: 4.1µM*; Pf growth 96h: inconclusive; FBPA Giardia inh: 7%; Shiga inhibitor: -8; CHX counter: -10; NS1 inh: -4%

Results for NNC(=O)Cc1cccnc1 ?
NS1 inh: 11%

Results for O=C(CSc1cccc[n+]1[O-])N1CCCc2ccccc21 ?
Pf growth 48h: 13%; Pf growth 96h: -15%; FBPA Giardia inh: 8%; Shiga inhibitor: 15; CHX counter: 23*

Results for CC(=O)Nc1ccc(/C(C)=N/NS(=O)(=O)c2ccc(C)cc2)cc1 ?
Pf growth 48h: 42%; Pf growth 96h: inconclusive; FBPA Giardia inh: 7%; Shiga inhibitor: 35; CHX counter: 16; NS1 inh: -11%

Results for Cc1ccsc1/C=N/NC(=O)CN1CCN(Cc2ccccc2)CC1 ?
Pf growth 48h: 9%; Pf growth 96h: 33%; FBPA Giardia inh: 1%; Shiga inhibitor: -3; CHX counter: 8; NS1 inh: -1%

Results for Oc1ccccc1-c1cncn1Cc1ccccc1 ?
Pf growth 96h: 15µM*; FBPA Giardia inh: 0%; Shiga inhibitor: -3; CHX counter: -3; NS1 inh: -1%

How did O=C(NCCN1CCOCC1)c1cc(-c2ccccc2)on1 do in these assays?
Pf growth 48h: 59%; FBPA Giardia inh: 0%; Shiga inhibitor: 74*; CHX counter: 22*; NS1 inh: -10%

What do the screens show for `CCn1c(CNS(=O)(=O)c2ccc(Br)cc2)n[nH]c1=S`?
Pf growth 48h: 29%; Pf growth 96h: 5%; Shiga inhibitor: 4; CHX counter: -2; NS1 inh: 6%

How did CCn1cc([N+](=O)[O-])c(=O)c2cc(F)c(N3CCOCC3)cc21 do in these assays?
Pf growth 48h: inconclusive; Pf growth 96h: inconclusive; FBPA Giardia inh: 18%; Shiga inhibitor: -5; CHX counter: 0; NS1 inh: 6%

Source: PubChem BioAssay (National Center for Advancing Translational Sciences (NCATS))
